Screening data deposited in PubChem BioAssay by National Center for Advancing Translational Sciences (NCATS).
The list is not random: actives were taken first. Their share in the collection is about 2.3%.
TDP43 rescue – inhibitors of TDP-43 toxicity in yeast; AID 652104; 410,000 compounds, 1.8% hits; TDP-43 expressing yeast growth rescue, BacTiter-Glo, 24 h; Potency, µM (titrated, usually from 46.1 µM), without a hit: at the top dose growth rescue (activation), hits mostly activators; further: % of control where 0% means no effect; nearly all actives have a fitted effect of over 50% in size
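Yeast cells expressing TDP-43 under galactose induction are exposed to compounds for 24 hr at 30 deg C. BacTiter-Glo luminescence measures growth, so protective compounds score as activators.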
Abeta yeast res – restores growth of yeast expressing A-beta42 peptide; yeast expressing A-beta42, growth rescue, OD600, 48 h; response scale: 0% DMSO, 100% iron-clioquinol control; Potency, µM (top dose mostly 46.1 µM), hits mostly activators; 410,000 compounds, 0.063% hits; further: nearly all actives have a fitted effect of over 55% in size
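Growth rescue measured by 600 nm absorbance after 48 h yeast culture at 30 C with compound. Values normalized between DMSO and an equimolar ferric chloride plus clioquinol control.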
aSyn rescue – rescues yeast growth from alpha-synuclein toxicity. Yeast expressing alpha-synuclein, growth rescue, BacTiter-Glo, 24 h. Potency, µM (titrated, usually from 46.1 µM), inactives show top-dose growth rescue (activation), most hits filed as activators. 370,000 compounds, 0.14% hits. AID 652106; further: % of control where 0% means no effect; nearly all actives have a fitted effect of over 65% in size
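Rescue of yeast growth: cells expressing toxic alpha-synuclein, induced in galactose at OD600 0.02, incubated with compound 24 h at 30 C. ATP luminescence quantified growth; inhibitors of toxicity appear as activators.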
uPA generation – cell surface uPA generation inhibition; cell surface uPA generation assay, qHTS; 330,000 compounds, 0.31% hits; Potency, µM (highest dose often 38.3 µM), for inactives: top-dose activity change, negative = inhibition, usual class: inhibitors; active means well fitted inhibition curve with a large enough effect; inconclusive means small, poorly fitted or top-dose-only effect; inactive means no such curve, though single readings can be large or run the other way; tested in mouse RAW 264.7 cells; further: on the % scale 0 is the no-effect control and ±100 the full control effect; nearly all actives have a fitted effect of over 55% in size
FUS suppressor – FUS proteinopathy suppression in yeast; S. cerevisiae FUS-expressing, growth rescue, OD600, 24 h; Potency, µM (doses to about 76.6 µM), usual class: activators; 390,000 compounds, 0.24% hits;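 further: plate controls were DMSO vehicle for no effect and reference control for full effect; nearly all actives have a fitted effect of over 55% in size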
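Quantitative HTS measuring growth restoration of FUS-toxic yeast. Galactose-induced cells (OD 0.005) were exposed 24hr at 30C to compounds at several concentrations, then absorbance at 600 nm was recorded.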
Chronic BCR inh – blocks chronic active B-cell receptor signaling; ABC-DLBCL IkBa-CBG/CBR reporter, luminescence ratio, 4 h; Potency, µM (series often up to 46.1 µM), without a hit: top-dose activity change, negative = inhibition, actives largely listed as inhibitors; 340,000 compounds, 0.05% hits; AID 493014; active means well fitted inhibition curve with a large enough effect in the signal ratio, with a control signal flat, not every such curve was filed as active; inconclusive means small, poorly fitted or top-dose-only effect, or effect the other way, or a change in a side signal; the % refers to the signal ratio;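 further: plate controls were basal doxycycline-induced cells for no effect and cells given 10 µM MG132 for full effect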
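Concentration-response series (up to 46 uM) were applied to TMD8 dual-reporter cells for 4 h at 37C with doxycycline. Green/red ratio, after filter-overlap correction, defined %Activity; red signal alone was normalised to basal cells and zero luminescence.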
Starred values were filed as active, the others as inactive; i = inactive; ? = inconclusive; / = no result given. Unless noted, the call rests on the fitted dose curve; in most records, active means well fitted curve in the direction sought with a large enough effect; inconclusive means small, poorly fitted or top-dose-only effect, or another doubt; inactive means no such curve, though single readings can be large; an effect the other way counts as inactive or inconclusive. Potency means the concentration at half of the fitted maximal effect.

SMILES | TDP43 rescue | Abeta yeast res | aSyn rescue | uPA generation | FUS suppressor | Chronic BCR inh
Cc1cccc(NNC(N)=S)c1 | 4% | i | 5% | -6% | i | -3%
O=C(Nc1nnc(-c2cccs2)o1)c1cccc(F)c1 | 13µM* | 11µM* | 29% | ? | i | /
CNc1nc(-c2ccccc2)[n+](-c2ccc(C)cc2)s1 | 14µM* | i | -9% | 8% | i | ?
O=C1C=C(/C=C/c2ccccc2)C[C@@H](c2ccc3c(c2)OCO3)C1 | 20µM* | i | 10% | 20% | i | ?
COc1ccc(NC(C)=O)cc1NC(C)C(=O)Nc1ccc(S(=O)(=O)N2CCCCC2)cc1 (stereo unspecified) | 10% | i | 1% | 3.2µM* | / | 2%
CN(C)c1cc[n+](CC(=O)c2ccc(-c3ccccc3)cc2)cc1 | 0% | i | -25% | 7.1µM* | i | -19%
COc1ccc2c(c1)c1nnc(SCCN3CCOCC3)nc1n2C | / | / | 1% | / | / | /
Cc1cc(/C=N/NC(N)=S)c(C)n1-c1ccc(Br)cc1 | ? | i | -4% | -7% | i | ?
C=C1CCC[C@]2(C)C[C@H]3OC(=O)C(CN4CCCCC4CO)[C@H]3CC12 (stereo partly specified) | 13µM* | i | -15% | 6% | i | ?
Cc1cccc(-c2nc3ccccc3c3nncn23)c1 | 18µM* | i | 1% | -4% | i | 10%
CCO[C@H]1OC(C(=O)Nc2ccccc2)=C[C@@H](c2ccc(C(F)(F)F)cc2)[C@@H]1CCCO | 35µM* | i | ? | -17% | i | ?
Cc1ccc(NS(=O)(=O)c2ccc3nc(-c4ccccc4)[nH]c3c2)c(Br)c1 | 1% | i | / | / | i | /
COc1ccc(NC(=O)c2ccco2)cc1NC(=O)c1ccc(C)c(C)c1 | 16µM* | i | / | / | i | /
O=C1OC(/C(=C\Nc2ccc(F)cc2F)[N+](=O)[O-])c2ccccc21 (stereo unspecified) | ? | i | 18µM* | -15% | i | 7%
Cn1c(=O)n(CCc2ccccc2)c(=O)c2c1nc1n2CCCN1CCc1ccccc1 | 13µM* | i | 1% | -1% | i | 5%
COc1ccc(Br)c(C(=O)Nc2nc3ccccc3[nH]2)c1 | -24% | i | 1% | 0% | i | ?
O=C(Cc1ccc(-c2ccccc2)cc1)Nc1ccccn1 | 14µM* | i | -7% | 3% | i | 12%
O=C(OCC(=O)N1CCN(c2ccccc2)CC1)c1ccccc1[N+](=O)[O-] | 0% | i | 7% | -3% | i | ?
c1ccc(-n2nnnc2-c2cnc(-c3cccnc3)nc2-c2cccs2)cc1 | 32µM* | i | 8% | -7% | ? | -27%
Cc1ccc(-c2nnn(CC(=O)NCCC3=CCCCC3)n2)cc1 | 3% | i | -6% | 1% | i | -14%
O=C(O)c1ccccc1C(=O)OC1CCCC2CCCC21 (stereo unspecified) | 22µM* | i | 18% | 3% | / | /
CC(C)CC(=O)NC(=S)Nc1ccccn1 | ? | i | 2% | 2% | i | ?
N#Cc1c(N)[nH]c(=S)c(C#N)c1-c1ccccc1 | 24% | i | 2% | / | i | -3%
O=C(NCc1ccc(Cl)c(Cl)c1)O[C@H]1CC[C@@]23CCCN2C(=O)CCC[C@H]3C1 | / | / | / | / | i | /
Cn1c(C(=O)O)cc2cc(Oc3ccccc3)ccc21 | 22µM* | i | -19% | 0% | i | 2%
SMILES | TDP43 rescue | Abeta yeast res | aSyn rescue | uPA generation | FUS suppressor | Chronic BCR inh
Cc1cc(C(=O)N/N=C/c2ccc([N+](=O)[O-])o2)c(C)o1 | 19% | / | 2% | 10µM* | i | ?
S=C(NCc1ccc(Cl)cc1)Nc1ccccc1Cl | ? | i | -2% | 6% | i | -5%
CCOC(=O)c1[nH]c2c(c1-c1ccccc1)C(=O)CC(c1ccc(OC)c(OC)c1)C2 (stereo unspecified) | 0% | i | -1% | -5% | i | ?
CCCCOC(=O)Nc1cccc(C(C)=O)c1 | 11µM* | i | 0% | -3% | i | ?
COCCNC(=S)N/N=C/c1c2ccccc2cc2ccccc12 | ? | ? | 15% | -3% | i | ?
C[C@H](CO)N1C[C@H](C)[C@@H](CN(C)C(=O)Nc2ccc(C(F)(F)F)cc2)Oc2c(NC(=O)C3CCCCC3)cccc2C1=O | ? | i | -11% | -17% | ? | 0%
O=C(O)CCc1ccc(-c2cccs2)o1 | ? | i | 14µM* | -29% | i | -29%
O/N=C(/c1ccc(F)cc1)C1CC1c1c(F)cccc1Cl (stereo unspecified) | ? | i | -27% | -1% | i | -7%
O=C(NC1=C(Nc2ccc(Cl)cc2)C(=O)c2ccccc2C1=O)c1ccccc1 | 8% | i | 8% | -9% | / | ?
Cc1cccc(Oc2cnn(C(C)(C)C)c(=O)c2Cl)c1 | 10µM* | i | 10% | -3% | i | -7%
CCn1c(SCC(=O)NCCOC)nc2sc3c(c2c1=O)CCCC3 | 1% | i | -1% | 5% | ? | ?
COc1ccc2nc(C)cc(SCC(=O)NNC(=O)COc3ccccc3)c2c1 | 3% | i | -6% | -8% | / | 6%
COCCn1c(-c2ccc(OC)cc2)cnc1SCC(=O)Nc1ccc(OC)cc1OC | -2% | i | 1% | -2% | / | -2%
CCCOc1ccc(F)cc1-c1cc(C(=O)NCc2ccccc2OC)[nH]n1 | 35µM* | i | 19% | / | i | /
O=C(Nc1ccccc1)OCCc1ccccc1 | 35µM* | i | -20% | / | i | /
COc1ccc(Cl)cc1NC(=S)NCCc1ccc(F)cc1 | 32µM* | ? | -13% | 3% | i | 2%
Cc1ccc(CC(=O)Nc2ccc(C(=O)N3CCOCC3)cc2)cc1 | 2% | i | -6% | 2% | i | 3%
Oc1c(Br)cc(Br)cc1CNc1cccc2cccnc12 | 18µM* | i | ? | ? | i | ?
S=c1[nH]nc(Cc2sc(-c3ccccc3)nc2-c2ccccc2)o1 | 13µM* | i | -66% | -2% | ? | ?
COc1ccc(-c2nnc(SC(C)C(=O)O)o2)cc1 (stereo unspecified) | 2% | i | 3% | / | i | /
Cc1nnc(SCc2ccc(C(=O)Nc3cc(Cl)ccc3C)cc2)s1 | 10µM* | i | 0% | -3% | i | ?
Cc1ccc(-c2ccnc3cc(C)nn23)cc1 | 20µM* | i | 8% | -22% | i | 0%
COc1cccc(C2CC(c3cccc(Br)c3)n3ncnc3N2)c1 (stereo unspecified) | 20µM* | i | 9% | -28% | i | -5%
O=C(C1CCCCC1)N1C[C@@H](n2cc(-c3ccc(F)cc3)nn2)[C@H](O)C[C@@H]1c1ccc(Cl)cc1 | 22µM* | i | 2% | / | i | /
